Among the data in PubChem BioAssay (Tox21) are Potency and outcome values, retold here.

The nature of test [1]: qHTS assay to test for compound auto fluorescence at 535 nm (green) in HEK293 cells (AID 720680).
Test [2] in a line: qHTS assay to test for compound auto fluorescence at 460 nm (blue) in HEK293 cell free culture (AID 720681). The procedure, abridged:
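Blue fluorescence (Ex 405/Em 460 nm, triamterene-equivalent) was read immediately after pin transfer of compound or DMSO into medium (DMEM, 10% FBS) without cells.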

Test [3] in a line: qHTS assay to test for compound auto fluorescence at 535 nm (green) in HEK293 cell free culture (AID 720682). The procedure, abridged: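 No cells present: wells hold DMEM supplemented with 10% FBS, into which compound or vehicle is pinned. Green emission is then recorded (485 nm excitation, 535 nm emission) and scaled to fluorescein.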
Test [4] can be described thus: qHTS assay to test for compound auto fluorescence at 590 nm (red) in HEK293 cell free culture (AID 720683). The procedure, abridged:
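Red-channel autofluorescence of compounds in culture medium (DMEM, 10% FBS), no cells, measured at 540/590 nm. Rose Bengal sodium is the reference fluorophore for equivalence.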

A short description of test [5]: qHTS assay to test for compound auto fluorescence at 590 nm (red) in HepG2 cell free culture (AID 720684). The procedure, abridged:
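Plate contents were MEM with 10% FBS plus test compound or DMSO, no cells. Fluorescence was recorded with 540 nm excitation and 590 nm emission.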

Test [6] in a line: qHTS assay to test for compound auto fluorescence at 460 nm (blue) in HepG2 cell free culture (AID 720685). In a few lines: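 Compound (23 nL) or DMSO pinned into cell-free MEM with 10% FBS; blue fluorescence read at 405/460 nm excitation/emission, expressed as auto-fluorescence equivalency to triamterene.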
Test [7] is described as follows: qHTS assay to test for compound auto fluorescence at 535 nm (green) in HepG2 cell free culture (AID 720686).
Test [8] has as its target Glucocorticoid receptor (Homo sapiens) (UniProt P04150). Put plainly: qHTS assay to identify small molecule agonists of the glucocorticoid receptor (GR) signaling pathway (AID 720691; active = well fitted activation curve with a large enough effect in the signal ratio in the repeat runs, not every such curve was filed as active; the % refers to the signal ratio). In a few lines: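 Agonist mode in a HeLa line carrying a GRE-controlled beta-lactamase reporter. Compounds act for 18 h at 37 C before a 2 h room-temperature FRET substrate step and fluorescence reading.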

Test [9] shares this target. Put plainly: qHTS assay to identify small molecule antagonists of the glucocorticoid receptor (GR) signaling pathway (AID 720692; active = well fitted inhibition curve with a large enough effect in the signal ratio in the repeat runs, not every such curve was filed as active; the % refers to the signal ratio). In a few lines:
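Cells plated, rested 4 h at 37 C/5% CO2; compounds in DMSO pin-transferred; dexamethasone added to 5 nM final; 18 h at 37 C; B/G FRET substrate added, 2 h room temperature; fluorescence measured.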

Test [10] can be described thus: qHTS assay to identify small molecule antagonists of the glucocorticoid receptor (GR) signaling pathway - cell viability counter screen (AID 720693). Also: nearly all actives have a fitted effect of over 55% in size.
The nature of test [11]: qHTS assay for identifying genotoxic compounds that show differential cytotoxicity against isogenic chicken DT40 cell lines with known DNA damage response pathways - wild type cell line (AID 743012). Also: nearly all actives have a fitted effect of over 60% in size. Also: potency is read from the fitted curve at half-maximal effect. The procedure, abridged:
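Cells (DT40 wild type, 300/well) are treated with DMSO-dissolved compounds after a ~0.5 h pre-incubation and kept 40 h at 37 C/5% CO2. Viability is then measured by CellTiter-Glo luminescence following 30 min at room temperature.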

Test [12] in a line: qHTS assay for identifying genotoxic compounds that show differential cytotoxicity against isogenic chicken DT40 cell lines with known DNA damage response pathways - Rev3 mutant cell line (AID 743014). Also: nearly all actives have a fitted effect of over 55% in size. Also: potency is read from the fitted curve at half-maximal effect.
Test [13] in a line: qHTS assay for identifying genotoxic compounds that show differential cytotoxicity against isogenic chicken DT40 cell lines with known DNA damage response pathways - Rad54/Ku70 mutant cell line (AID 743015). Also: nearly all actives have a fitted effect of over 60% in size. Also: potency is read from the fitted curve at half-maximal effect.
Test [14] in a line: qHTS assay to identify small molecule antagonists of the androgen receptor (AR) signaling pathway - cell viability counter screen (AID 743033; also: nearly all actives have a fitted effect of over 45% in size; also: potency is read from the fitted curve at half-maximal effect).
Test [15] in a line: qHTS assay to identify small molecule antagonists of the androgen receptor (AR) signaling pathway using the MDA cell line - cell viability counter screen (AID 743041; also: nearly all actives have a fitted effect of over 45% in size). In a few lines: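 R1881-driven MDA-kb2 AR-luc cells, 3,000/well, were dosed with library compounds for 16 h; cell health came from CellTiter-Fluor fluorescence in the reporter wells.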
A short description of test [16]: qHTS assay to test for compound auto fluorescence at 460 nm (blue) in HepG2 cells (AID 720687). The procedure, abridged:
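Blue-channel autofluorescence (Ex/Em 405/460 nm, triamterene-equivalent) was measured after 1 hr compound exposure at 37 C, 5% CO2. Cells were HepG2, plated overnight at 37 C in MEM plus 10% FBS.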

For test [17], the target named is Androgen receptor (Homo sapiens) (UniProt P10275). Put plainly: qHTS assay to identify small molecule antagonists of the androgen receptor (AR) signaling pathway (AID 743035; active = well fitted inhibition curve with a large enough effect in the signal ratio in the repeat runs, not every such curve was filed as active; the % refers to the signal ratio; also: potency is read from the fitted curve at half-maximal effect). In a few lines:
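Antagonism is scored as loss of R1881-driven beta-lactamase reporter expression in HEK293 cells carrying the reporter under a UAS element, after 16 h co-treatment at 37C and a 2 h room-temperature FRET substrate read.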

The target is the same in test [18]. As to the kind of experiment: qHTS assay to identify small molecule agonists of the androgen receptor (AR) signaling pathway (AID 743036; active = well fitted activation curve with a large enough effect in the signal ratio in the repeat runs, with a control signal flat, not every such curve was filed as active; the % refers to the signal ratio). The procedure, abridged: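 Quantitative HTS of the Tox21 10K library in HEK293 cells bearing a stably integrated UAS-controlled beta-lactamase reporter. Compound exposure lasted 16 h at 37C. Reporter activity was detected by FRET substrate fluorescence after 2 h at room temperature.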

For test [19] the target is unchanged. As to the kind of experiment: qHTS assay to identify small molecule agonists of the androgen receptor (AR) signaling pathway using the MDA cell line (AID 743040; also: nearly all actives have a fitted effect of over 20% in size). In a few lines:
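After a 5 h incubation at 37C and 0% CO2, MDA-kb2 reporter cells were dosed with compounds in DMSO and kept 16 h under the same conditions. Luciferase activity was then read as luminescence with ONE-Glo.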

For test [20] the target is unchanged. As to the kind of experiment: qHTS assay to identify small molecule antagonists of the androgen receptor (AR) signaling pathway using the MDA cell line (AID 743042; also: nearly all actives have a fitted effect of over 55% in size). In a few lines:
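Antagonist mode: compounds plus R1881 agonist added to MDA-kb2 AR-luc cells, incubated 16 h at 37C. Luciferase reporter luminescence quantified, with multiplexed CellTiter-Fluor readout for cell viability.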

Values joined by “and” are separate entries in the source; they are usually repeats but may differ in a detail not shown here. Equal values may be shown once. Inconclusive results are not listed. Some structures have more than one record in an assay (separate samples or runs), and their calls can disagree. Active and inactive are the calls of the source. Unless noted, calls follow the shape of the dose curve; as a rule, active = well fitted curve in the direction sought with a large enough effect in the repeat runs; inconclusive = weak or mixed curves; inactive = no such curve, though single readings can be large; an effect the other way counts as inactive or inconclusive.

Sequence of Glucocorticoid receptor (Homo sapiens) (P04150 whole entry, looked up): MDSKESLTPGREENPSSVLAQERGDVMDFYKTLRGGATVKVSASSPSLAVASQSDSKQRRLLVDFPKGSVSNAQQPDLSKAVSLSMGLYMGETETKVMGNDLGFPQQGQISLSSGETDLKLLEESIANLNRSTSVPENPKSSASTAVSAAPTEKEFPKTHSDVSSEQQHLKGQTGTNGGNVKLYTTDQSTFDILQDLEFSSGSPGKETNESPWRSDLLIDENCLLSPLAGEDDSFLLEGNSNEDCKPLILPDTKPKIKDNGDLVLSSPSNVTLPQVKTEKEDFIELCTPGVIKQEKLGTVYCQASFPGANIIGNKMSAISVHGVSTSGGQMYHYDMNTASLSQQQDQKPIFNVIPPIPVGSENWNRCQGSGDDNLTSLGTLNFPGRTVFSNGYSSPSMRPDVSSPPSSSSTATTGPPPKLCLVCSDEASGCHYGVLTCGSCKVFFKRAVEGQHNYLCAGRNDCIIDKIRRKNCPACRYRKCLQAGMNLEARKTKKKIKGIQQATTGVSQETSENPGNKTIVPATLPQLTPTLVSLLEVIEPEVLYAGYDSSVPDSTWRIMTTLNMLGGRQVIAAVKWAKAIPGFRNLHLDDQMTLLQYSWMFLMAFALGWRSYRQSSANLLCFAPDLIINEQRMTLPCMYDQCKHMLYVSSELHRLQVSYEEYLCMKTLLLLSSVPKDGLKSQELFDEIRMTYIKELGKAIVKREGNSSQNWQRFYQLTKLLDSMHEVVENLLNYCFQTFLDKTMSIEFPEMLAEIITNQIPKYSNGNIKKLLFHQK
Sequence of Androgen receptor (Homo sapiens) (P10275 whole entry, looked up): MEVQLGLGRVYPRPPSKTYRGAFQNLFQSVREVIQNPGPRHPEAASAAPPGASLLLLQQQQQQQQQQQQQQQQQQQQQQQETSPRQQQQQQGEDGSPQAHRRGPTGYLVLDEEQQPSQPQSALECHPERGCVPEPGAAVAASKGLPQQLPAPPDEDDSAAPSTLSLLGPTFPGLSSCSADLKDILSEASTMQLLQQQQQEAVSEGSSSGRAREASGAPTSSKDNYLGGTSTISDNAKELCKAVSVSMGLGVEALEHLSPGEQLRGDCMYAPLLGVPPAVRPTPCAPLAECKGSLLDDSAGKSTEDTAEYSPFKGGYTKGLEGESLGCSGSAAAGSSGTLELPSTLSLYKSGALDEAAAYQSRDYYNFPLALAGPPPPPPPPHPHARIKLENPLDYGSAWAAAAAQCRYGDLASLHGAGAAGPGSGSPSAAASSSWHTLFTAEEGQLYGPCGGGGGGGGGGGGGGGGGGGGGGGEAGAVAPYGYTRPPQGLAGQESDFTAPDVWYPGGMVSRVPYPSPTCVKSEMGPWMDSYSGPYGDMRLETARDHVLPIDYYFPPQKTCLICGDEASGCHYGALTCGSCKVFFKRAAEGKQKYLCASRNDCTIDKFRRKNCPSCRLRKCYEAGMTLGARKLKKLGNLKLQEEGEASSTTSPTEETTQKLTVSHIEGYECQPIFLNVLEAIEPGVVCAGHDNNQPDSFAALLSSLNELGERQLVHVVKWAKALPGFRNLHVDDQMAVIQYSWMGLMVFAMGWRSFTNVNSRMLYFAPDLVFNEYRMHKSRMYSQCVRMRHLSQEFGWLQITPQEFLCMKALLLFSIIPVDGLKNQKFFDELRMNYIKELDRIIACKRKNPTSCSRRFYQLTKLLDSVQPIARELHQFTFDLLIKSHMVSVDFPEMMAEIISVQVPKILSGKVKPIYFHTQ

Take `Brc1cc(Oc2cc(Br)c(Br)c(Br)c2Br)c(Br)c(Br)c1Br`: the Potency result in [1], in test [3], in [4], in test [5], in test [7] and in test [8] was “inactive” each time. In addition, the Potency entry in test [9], in test [10], in [11], in test [12], in [13] and in test [14] was “inactive” in each case. In addition, in [15], the Potency result is “inactive”. Further, the compound was classed as inactive in test [2] and in [6].
As to `CCCCc1oc2ccccc2c1C(=O)c1cc(I)c(OCCN(CC)CC)c(I)c1`, the Potency entry in test [1], in test [3], in test [4], in test [5] and in [7] was “inactive” each time. For the same compound, the result in test [2], in test [6] and in test [16] was inactive. In test [14], the Potency entry was “inactive and 34.9 µM (active)”.
`O=C(c1ccccc1)c1ccccc1O`: the Potency entry in test [1], in test [3], in test [4], in [5], in [7] and in test [8] was “inactive” each time. In addition, the Potency result in test [9], in test [10], in test [11], in test [12], in test [13] and in [14] was “inactive” each time. The Potency result in test [17], in [19], in test [15] and in test [20] was “inactive” throughout. Also, the compound was classed as inactive in test [2], in test [6] and in test [18].
With `COc1cc([C@@H]2c3cc4c(cc3[C@H](O)[C@H]3COC(=O)[C@H]23)OCO4)cc(OC)c1OC`, the Potency result in test [1], in test [3], in [4], in test [5], in test [7] and in test [8] was “inactive” throughout. The Potency result in test [14], in test [19], in test [15] and in test [20] was “inactive” throughout. The outcome in [2] and in test [6] was inactive. Moreover, the Potency was 26.6 nM (active) and 24.3 nM (active) in test [11]; 29.8 nM (active) and 19.3 nM (active) in test [12]; 29.8 nM (active) and 21.7 nM (active) in test [13]; 37.9 nM (active) in test [17].
For `O=C(/C=C/c1ccccc1)OCc1ccccc1`, the Potency result in test [1], in [3], in [4], in test [5], in [7] and in test [8] was “inactive” each time. Further, the Potency result in test [9], in [10] and in [14] was “inactive” throughout. The compound was classed as inactive in test [2] and in [16]. Besides, the Potency result is “inactive and 54.5 µM (active)” in test [11]; “inactive and 38.6 µM (active)” in [12]; “inactive and 43.3 µM (active)” in [13].
On to `C[Si](C)(C)O[Si](C)(C)C`, for which the Potency result in [1], in test [3], in test [4], in test [5], in [7] and in test [10] was “inactive” in each case. Moreover, the Potency entry in [11], in test [12], in test [13] and in [14] was “inactive” throughout. For the same compound, the compound was called inactive in test [2] and in test [6].
As to `Cc1[nH]c(=O)c(C#N)cc1-c1ccncc1`, the Potency entry in test [1], in test [3], in test [4], in test [5], in test [7] and in [11] was “inactive” in each case. Besides, the Potency entry in test [12], in test [13], in test [14] and in test [15] was “inactive” in each case. In addition, the compound was classed as inactive in test [2] and in [6].
As for `CC(=O)CC/C=C(\C)CCC=C(C)C`, the Potency result in test [1], in test [3], in test [4], in [5], in test [7] and in [10] was “inactive” each time. In addition, the Potency result in test [11], in test [12], in [13] and in test [14] was “inactive” each time. Further, the compound was classed as inactive in test [2] and in test [6].
